Source: PubChem (National Center for Advancing Translational Sciences (NCATS))
Only some compounds are listed: those with a hit (about 2% of all), similar ones and a draw of the others.
IL-2 act: qHTS of IL-2 Activators; AID 652025, 2013; activation, % (series mostly up to about 46 µM); hit rate 0.065% among 360,000; IL-2 activation reporter assay, cell-based qHTS; stimulated with anti-CD3/CD4/CD28 beads; in transgenic mouse T cells; in the data active means activation above about 50%; inconclusive means mostly about 30% to 49%
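Readout: EGFP and DsRed signals by fluorescent plate cytometry. Unstimulated transgenic mouse T cells received compound 60 min before antibody-bead stimulation, then incubated 18 h at 37 degrees C.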
NPSR antagonist: qHTS Assay for Antagonists of the Neuropeptide S Receptor: cAMP Signal Transduction. Q6W5P4. CHO-NPSR cells, cAMP TR-FRET, antagonist mode. Potency, µM (series often up to 38.3 µM), usual class: inhibitors. hit rate 1% among 220,000. AID 1461, 2008; further: nearly all actives have a fitted effect of over 50% in size
ClpP mod: qHTS Assay for Activators of ClpP. purified B. subtilis ClpP, FRET peptide cleavage, 20 min. Potency, µM (series often up to 57.5 µM). ATP-dependent Clp protease proteolytic subunit (Bacillus subtilis (strain 168)), P80244. hit rate 1.9% among 340,000; active means well fitted falling curve with a large enough effect; inconclusive means small, poorly fitted or top-dose-only effect; inactive means no such curve, though single readings can be large or run the other way; further: the source files actives as falling curves though it sought activators and does not explain the sign; nearly all actives have a fitted effect of over 65% in size
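FRET quenching reversal measured ClpP activation: 10 microg/mL B. subtilis ClpP at pH 8 with the FRET-FV decapeptide, read at 430 nm after 320 nm excitation. The 20-min minus 0-min signal was scaled between DMSO/no-enzyme wells and ADEP (5.8 microM final).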
PKM2 act: qHTS Assay for Activators of Human Muscle isoform 2 Pyruvate Kinase. Pyruvate kinase PKM (Homo sapiens), P14618. Potency, µM (top dose mostly 57.5 µM), usual class: activators. hit rate 0.34% among 260,000. purified PKM2, Kinase-Glo ATP luminescence, activation; response scale: 0% is enzyme alone, no compound; further: nearly all actives have a fitted effect of over 55% in size
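Kinase-Glo luminescence reports ATP generated from ADP (0.1 mM) and PEP (0.5 mM) by purified hPK-M2 after 1 h at room temperature, pH 7.2 imidazole buffer; intermediate enzyme activity allows detecting inhibitors and activators.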
Each line names hits and unclear results; the compound was inactive in the other large screens. Unless noted, the call rests on the fitted dose curve; in most records, active means well fitted curve in the direction sought with a large enough effect; inconclusive means small, poorly fitted or top-dose-only effect, or another doubt; inactive means no such curve, though single readings can be large; an effect the other way counts as inactive or inconclusive.

CCNC(=S)N(CCc1ccccc1C)Cc1cc2cc(OC)c(OC)cc2[nH]c1=O	ClpP mod inconclusive
O=C(CCCCn1c(=O)c2ccccc2n(Cc2ccccc2F)c1=O)NCc1ccccc1Cl	none (no result: IL-2 act, NPSR antagonist, PKM2 act)
COCCCn1c2nc3ccccc3nc2c2c(=O)n(CC3CCCO3)cnc21 (stereo unspecified)	ClpP mod 13µM
O=C(NCc1ccccc1Cl)c1ccc2c(c1)NC(=O)C(CS(=O)(=O)Cc1ccc(Cl)cc1)N2 (stereo unspecified)	none (no result: IL-2 act, NPSR antagonist, PKM2 act)
Cc1nc2c(cnn2-c2ccccc2Cl)c(=O)n1-c1ccc(N2CCC(C)CC2)cc1	NPSR antagonist 13µM
CC(=O)Nc1nonc1-c1nc2ccccc2n1CCC(C)C	NPSR antagonist inconclusive, ClpP mod inconclusive
Clc1ccccc1C(c1ccccc1)(c1ccccc1)n1ccnc1	NPSR antagonist 5.01µM
COc1cc(C(=O)Nc2cc(Cl)ccc2-n2cncn2)ccc1OC(F)F	none (no result: NPSR antagonist, ClpP mod, PKM2 act)
COc1ccc(C2c3[nH]c4ccc(OC)cc4c3CCN2C(=O)Nc2ccccc2)cc1 (stereo unspecified)	none (no result: IL-2 act, NPSR antagonist, PKM2 act)
COC(=O)c1ccccc1NC1=C/C(=N\S(=O)(=O)c2cccs2)c2ccccc2C1=O	none
CCCNC(=O)[C@H]1N2C(=O)c3c(ccc(OC)c3OC)C2SC1(C)C (stereo partly specified)	none (no result: NPSR antagonist, PKM2 act)
CC(=O)OCCNc1nc(-c2ccccc2)nc2ccccc12	none
Cc1ccc(N(CC(=O)Nc2ccccc2C(=O)NCc2ccco2)S(=O)(=O)c2ccccc2)cc1C	ClpP mod 22.4µM
O=C(CCNC(=O)c1ccc([N+](=O)[O-])cc1)Nc1cc(Cl)ccc1N1CCOCC1	none (no result: NPSR antagonist, PKM2 act)
O=C(O)c1ccccc1C(=O)c1ccc2oc(=O)[nH]c2c1	none (no result: NPSR antagonist, ClpP mod, PKM2 act)
COC(=O)c1cnc2c(C(F)(F)F)cccc2c1OC	ClpP mod 16µM
CCOc1ncccc1C(=O)OCC(=O)Nc1ccc(-c2nc3ccc(C)cc3s2)cc1	ClpP mod 3.55µM
CCOc1ccc(CCNC(=O)c2cc3n(n2)CCCN(Cc2ccc(C)cc2)C3=O)cc1OCC	none (no result: IL-2 act, NPSR antagonist, PKM2 act)
CCOC(=O)C1CCN(c2nc(N)c3c(N)nc(SCC(=O)O)cc3c2C#N)CC1	PKM2 act 10µM
Clc1ccccc1-c1nn2c(Cn3cnc4ccccc43)nnc2s1	PKM2 act 4µM
Cc1ccccc1NS(=O)(=O)c1cc2c(cc1C)NC(=O)CO2	PKM2 act 5.62µM (no result: NPSR antagonist)
OCC1OC(n2ccc3c(SCc4ccccc4)ncnc32)C(O)C1O (stereo unspecified)	ClpP mod 35µM (no result: NPSR antagonist, PKM2 act)
CC(C)[C@H](NC(=O)c1ccccc1F)C(=O)OCC(=O)NC1CC1	none (no result: NPSR antagonist, PKM2 act)
COC(=O)c1oc2ccccc2c1N	ClpP mod 25µM
Cc1nc2ccc(N)cc2c(=O)n1Cc1ccc(Cl)cc1	ClpP mod 35µM
COc1ccc(CN(C)C(=O)c2cnc(OC)cc2C(F)(F)F)c(OC)c1	none
Cc1cc(C(=O)NNS(=O)(=O)c2cc(C(=O)O)ccc2Cl)c(C)n1-c1ccccc1	none (no result: NPSR antagonist, PKM2 act)
COc1cc2cc(C(=O)O)[nH]c2c(OC)c1OC	ClpP mod 28.2µM
COC(=O)Cc1c(C)nc2nc(-c3ccc(C)cc3)[nH]n2c1=O	none
O=C(Cn1cnc2c(nnn2Cc2ccc(F)cc2)c1=O)N1CCN(c2ccccc2)CC1	ClpP mod 25µM
CCOc1cc2c(C#N)c(N3CCCCC3)nc(N)c2c(N)n1	ClpP mod 25.1µM
CC1(C)Cc2[nH]c(=O)c(C#N)cc2CS1	ClpP mod 14µM
COc1ccc(OCc2nn3c(Cn4cnc5ccccc54)nnc3s2)cc1	PKM2 act 25µM
CCOC(=O)Cn1c(-c2cccs2)cc2cc(Cl)ccc21	ClpP mod 22µM (no result: IL-2 act, NPSR antagonist, PKM2 act)
Cc1ccccc1OCC(=O)N/N=C/c1ccc(N(C)C)cc1	none (no result: ClpP mod)
CCOC(=O)c1ccccc1NC(=O)c1cc2sccc2n1C	ClpP mod 28µM
CCOc1ccc(C2Nc3c(C)cccc3-c3cc(C)nn32)cc1 (stereo unspecified)	none (no result: IL-2 act, NPSR antagonist, PKM2 act)
CCN(CC)CCCN(Cc1cc2cc3c(cc2[nH]c1=O)OCO3)C(=S)Nc1ccccc1	none (no result: ClpP mod)
CCOc1ccc(CNC(=O)c2cnc3sc(N(CC)CC)nn3c2=O)cc1OC	ClpP mod 31.6µM (no result: IL-2 act, NPSR antagonist, PKM2 act)
O=c1[nH]ncc(N2CCN(C(c3ccccc3)c3ccccc3)CC2)c1Cl	ClpP mod 28.2µM
O=C(Nc1cc(S(=O)(=O)N2CCOCC2)ccc1Cl)C1CCC1	none (no result: NPSR antagonist, PKM2 act)
COc1ccc(-c2cc(=O)oc3c4c(ccc23)OCN(Cc2cccc(OC)c2)C4)cc1	ClpP mod 32µM (no result: IL-2 act, NPSR antagonist, PKM2 act)
COc1ccc(C(=O)CCN(C)C)c2ccccc12	none (no result: IL-2 act, NPSR antagonist, PKM2 act)
CCC(=O)N1CCN(c2nc(-c3ccccc3)c3c(c2C#N)CCCC3)CC1	NPSR antagonist inconclusive, ClpP mod 31.6µM
CC(NCc1ccccc1)C1COc2ccccc2O1 (stereo unspecified)	none
COc1ccccc1OCCNC(=O)CCNC(=O)c1ccccc1OC	none (no result: NPSR antagonist, PKM2 act)
O=C1c2ccccc2C(=O)N1CSc1nnc(Nc2ccccc2F)s1	ClpP mod 28µM
CCn1cc(/C=N/NS(=O)(=O)c2ccc(OC)cc2)c(C)n1	ClpP mod 32µM
O=C(c1cccc(F)c1)N1CCC(N2CCOCC2)CC1	ClpP mod 14.1µM
COc1ccccc1-c1nn2c(-c3ccccc3Cl)nnc2s1	none (no result: IL-2 act, ClpP mod)
Cn1c(=N)n(CC(O)c2ccco2)c2ccccc21 (stereo unspecified)	none
CCC1CCCCN1CCCNC(=O)Cn1cnc2sc(C)c(S(=O)(=O)N3CC(C)CC(C)C3)c2c1=O (stereo unspecified)	none (no result: NPSR antagonist, ClpP mod)
COC(=O)c1sccc1S(=O)(=O)N(CC(=O)Nc1cc(C)cc(C)c1)c1ccc(Cl)cc1	none (no result: IL-2 act, NPSR antagonist, PKM2 act)
O=C(O)c1ccccc1C(=O)OCc1ccccc1	none
CCSc1cnn(-c2ccccc2)c(=O)c1SCC	NPSR antagonist 12.6µM
Cc1c(Cl)c([N+](=O)[O-])nn1CCCC(=O)Nc1cccc(O)c1	none (no result: ClpP mod)
CCC1(C)Cc2c(sc3nc(NC)n(C)c(=O)c23)CO1 (stereo unspecified)	ClpP mod 14µM
CC1CCN(C(=O)CSc2ccc(-c3cccnc3)nn2)CC1	none (no result: NPSR antagonist)
COC(=O)[C@@]1(Cc2ccc(OC)cc2)[C@H]2c3cc(C(=O)N(C)C)n(CCO)c3C[C@H]2CN1C(=O)c1ccccc1	none (no result: IL-2 act, NPSR antagonist, ClpP mod)
COc1ccc(N2CCN(c3ccc(NC(=O)c4ccc5c(c4)OCO5)cc3C#N)CC2)cc1	NPSR antagonist 5µM
Cc1ccc2nc(N3C(=O)C(O)=C(C(=O)c4ccco4)C3c3cccs3)sc2c1 (stereo unspecified)	NPSR antagonist 7.94µM
O=C(Nc1cccc2c(=O)[nH][nH]c(=O)c12)c1ccc([N+](=O)[O-])cc1	none (no result: NPSR antagonist, PKM2 act)
CC(=O)Nc1ccc(/C=N/NC(=O)c2cc(-c3ccco3)nc3ccccc23)cc1	none (no result: ClpP mod)
Oc1ccc(-c2ccccc2)cc1CN1CCCCCC1	none (no result: NPSR antagonist, ClpP mod, PKM2 act)
CCOC(=O)Cc1c(C)nc2c(-c3ccc(Cl)cc3)c[nH]n2c1=O	ClpP mod 3.16µM
CCN(CC)C(=O)C1=C(C)N(Cc2ccccc2)C(=O)C(CC(=O)NCCCCc2ccccc2)C1 (stereo unspecified)	none (no result: NPSR antagonist, PKM2 act)
Cc1cc2[nH]c(=O)c(=O)[nH]c2cc1S(=O)(=O)Nc1cccc(Cl)c1C	PKM2 act 16µM (no result: NPSR antagonist)
O=S1(=O)NC[C@]23C[C@H](c4ccc(F)cc4)[C@@H](C[C@@H]21)O3	none
